From PubChem BioAssay AID1159580 (chemical genetic matrix, 2015)
Values joined by “and” are separate entries in the source; they are usually repeats but may differ in a detail not shown here. Identical values can stand only once. About 2,000 (36%) of roughly 5,500 compounds were called active. Not shown: some 18% with an inconclusive outcome. Rule as the data show it: active = normalized growth mostly below about 0.91 (no sharp cut-off); inconclusive = no clear call, values can overlap the other calls; inactive = mostly above about 0.92. The list shows a part of the results.

Experiment: chemical genetic growth profiling, strain panel (AID 1159580);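 also: tested at 20 µM; growth read once vehicle control cultures reached saturation at 30 °C; 1 = growth at the plate median or of vehicle wells; lower values mean less growth of the strain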
Conditions: S. cerevisiae deletion strains, growth OD

Measured: normalized growth

NC(Cn1ccc(=O)c(O)c1)C(=O)O (configuration not stated)
inactive: locus YAL013W, strain DEP1, hits give low values 1.01 | locus YAL021C, strain ccr4, hits give low values 1 | locus YAL026C, strain drs2, hits give low values 1.04 | locus YAL030W, strain snc1, hits give low values 1.01 | locus YBL061C, strain skt5, hits give low values 1.03 | locus YBR009C, strain hhf1, hits give low values 0.992 | locus YBR021W, strain FUR4, hits give low values 1.01 | locus YBR023C, strain chs3, hits give low values 1.03 | locus YBR171W, strain sec66, hits give low values 1.03 | locus YBR229C, strain ROT2, hits give low values 1.02 | locus YBR231C, strain swc5, hits give low values 1.01 | locus YBR279W, strain paf1, hits give low values 1.03 | locus YCL011C, strain gbp2, hits give low values 1.03 | locus YCL016C, strain dcc1, hits give low values 1.04 | locus YCL029C, strain bik1, hits give low values 0.98 | locus YCL061C, strain MRC1, hits give low values 1.01 | locus YCL069W, strain vba3, hits give low values 1.01 | locus YCR088W, strain abp1, hits give low values 1.02 | locus YDL005C, strain med2, hits give low values 1.03 | locus YDL035C, strain GPR1, hits give low values 1.03 | locus YDL040C, strain nat1, hits give low values 1.02 | locus YDL074C, strain BRE1, hits give low values 1.03 | locus YDL101C, strain DUN1, hits give low values 1.02 | locus YDL134C, strain PPH21, hits give low values 1.01 | locus YDL185W, strain tfp1, hits give low values 0.978 | locus YDL192W, strain arf1, hits give low values 0.994 | locus YDR001C, strain nth1, hits give low values 1.02 | locus YDR069C, strain doa4, hits give low values 1.02 | locus YDR101C, strain arx1, hits give low values 1 | locus YDR137W, strain rgp1, hits give low values 1.05 | locus YDR150W, strain NUM1, hits give low values 1.01 | locus YDR159W, strain sac3, hits give low values 0.943 | locus YDR162C, strain NBP2, hits give low values 1.02 | locus YDR195W, strain ref2 1.01 | locus YDR297W, strain sur2, hits give low values 0.998 | locus YDR318W, strain mcm21, hits give low values 0.992 | locus YDR334W, strain swr1, hits give low values 1.02 | locus YDR335W, strain msn5, hits give low values 1.03 | locus YDR388W, hits give low values 0.993 | locus YDR392W, strain spt3, hits give low values 0.959 | locus YDR502C, strain sam2, hits give low values 1.01 | locus YEL003W, strain gim4, hits give low values 1 | locus YEL037C, strain rad23, hits give low values 1.02 | locus YEL061C, strain CIN8 (second series), hits give low values 1.03 | locus YEL061C, strain CIN8, hits give low values 1.01 | locus YER015W, strain faa2, hits give low values 1.01 | locus YER016W, strain bim1, hits give low values 1.05 | locus YER110C, hits give low values 0.969 | locus YER111C, strain swi4, hits give low values 1.02 | locus YER155C, strain BEM2 (second series), hits give low values 1.01 | locus YER155C, strain BEM2, hits give low values 1.01 | locus YER167W, strain BCK2, hits give low values 1.03 | locus YFR010W, strain ubp6, hits give low values 0.994 | locus YGL078C, strain dbp3, hits give low values 1.01 | locus YGL086W, strain mad1, hits give low values 1 | locus YGL167C, strain pmr1, hits give low values 1.02 | locus YGL173C, strain kem1, hits give low values 1 | locus YGL227W, strain vid30, hits give low values 1.05 | locus YGL240W, strain doc1, hits give low values 1 | locus YGL248W, strain PDE1, hits give low values 1.02 | locus YGL253W, strain hxk2, hits give low values 1.03 | locus YGR078C, strain PAC10, hits give low values 1.02 | locus YGR135W, strain pre9, hits give low values 1.02 | locus YGR229C, strain SMI1, hits give low values 1.02 | locus YGR252W, strain gcn5, hits give low values 1.07 | locus YHR013C, strain ard1, hits give low values 1.05 | locus YHR027C, strain rpn1, hits give low values 1.02 | locus YHR030C, strain SLT2, hits give low values 1.01 and 1.02 | locus YHR079C, strain IRE1 (second series), hits give low values 0.988 | locus YHR079C, strain IRE1, hits give low values 1.04 | locus YHR094C, strain hxt1, hits give low values 0.996 | locus YHR129C, strain ARP1, hits give low values 1.01 | locus YHR142W, strain chs7, hits give low values 1.03 | locus YHR200W, strain rpn10, hits give low values 0.991 | locus YIL066C, strain RNR3, hits give low values 1.02 | locus YIL073C, strain SPO22, hits give low values 0.978 | locus YIL125W, strain kgd1, hits give low values 1 | locus YIR030C, strain dcg1, hits give low values 0.986 | locus YJL092W, strain hpr5, hits give low values 1.01 | locus YJL095W, strain BCK1 (second series), hits give low values 1.03 | locus YJL095W, strain BCK1, hits give low values 1.02 and 1.01 | locus YJL115W, strain asf1, hits give low values 1.02 | locus YJL129C, strain trk1, hits give low values 1.03 | locus YJL134W, strain LCB3, hits give low values 1.01 | locus YJL154C, strain vps35, hits give low values 1.01 | locus YJL164C, strain tpk1, hits give low values 0.996 | locus YJL166W, strain qcr8, hits give low values 1.01 | locus YJL168C, strain set2, hits give low values 0.99 | locus YJL187C, strain SWE1 (second series), hits give low values 1.01 | locus YJL187C, strain SWE1, hits give low values 1.01 | locus YJR043C, strain POL32, hits give low values 1.01 | locus YJR066W, strain TOR1, hits give low values 0.98
